# Compounds without any hit were thinned out: in the full panel of roughly 83,000, 20% have a hit.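 In brief: 96-well plates, 48 h treatment, single concentration, percent growth endpoint.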 Unmarked numbers belong to inactive results. Activity calls are given as the source filed them. How the source made its calls: active means growth percent below 10; inactive means the rest.
# What was measured:
# Experiment in all cases: NCI-60 one-dose screen, 48 h (100 = growth as untreated, 0 = no growth, -100 = all killed)
# SR leukemia = details: 10 µM unless noted
# RPMI-8226 leukemia = details: 10 µM unless noted
# OVCAR-8 ovarian = details: 10 µM unless noted
# OVCAR-5 ovarian = details: 10 µM unless noted
# OVCAR-4 ovarian = details: 10 µM unless noted
# SK-OV-3 ovarian = details: 10 µM unless noted
# IGROV1 ovarian = details: 10 µM unless noted
# OVCAR-3 ovarian = details: 10 µM unless noted
# HS 578T breast = details: 10 µM
# T-47D breast = details: 10 µM unless noted
# BT-549 breast = details: 10 µM unless noted
# SW-620 colon = details: 10 µM unless noted
# MCF7 breast = details: 10 µM unless noted
# HCT-116 colon = details: 10 µM unless noted
# HCC-2998 colon = details: 10 µM unless noted
# KM12 colon = details: 10 µM unless noted
# MDA-MB-435 melanoma = details: 10 µM unless noted
# NCI/ADR-RES ovarian = details: 10 µM unless noted
Structure (SMILES),growth (SR leukemia),growth (RPMI-8226 leukemia) [%],growth (OVCAR-8 ovarian) [%],growth (OVCAR-5 ovarian) [%],growth (OVCAR-4 ovarian) [%],growth (SK-OV-3 ovarian) [%],growth (IGROV1 ovarian) [%],growth (OVCAR-3 ovarian),growth (HS 578T breast) [%],growth (T-47D breast) [%],growth (BT-549 breast) [%],growth (SW-620 colon) [%],growth (MCF7 breast) [%],growth (HCT-116 colon),growth (HCC-2998 colon) [%],growth (KM12 colon) [%],growth (MDA-MB-435 melanoma),growth (NCI/ADR-RES ovarian) [%]
COc1ccc(NC(=O)C2c3ccccc3C(=O)N(CC(C)C)C2c2cccs2)cc1 (stereo unspecified),96.5%,86.3,89.1,97,93.6,96.5,117,102%,92.2,102,98.9,92,82.3,93.3%,93.3,97.5,,
COc1cc2c(cc1OC)C(=O)C(Br)CC2 (stereo unspecified),19.8%,20.6,33,73.7,52.7,83.2,41.7,38.9%,88.8,36.3,16.1,25.1,40.9,7.03% (active),90.6,88.9,20.2%,
CSC1=NC(=Nc2c(C)cccc2C)C2(CCC(C(C)(C)C)CC2)N1c1ccc(Cl)cc1 (stereo unspecified),26%,51.5,31.6,72.1,60,57.6,55.4,55.3%,65.9,89.9,81.4,28.6,43,22.4%,44.3,39.9,36.5%,
COc1cc(C(=O)/C=C/c2cn(-c3ccccc3)nc2-c2cccc(Nc3ccnc4cc(Cl)ccc34)c2)cc(OC)c1OC,3.48% (active),47.2,78.5,112,127,115,93.2,132%,102,95.4,93.3,99.1,71.2,68.1%,108,93.5,66.9%,
CC(C)N=C1CCCC1C(=S)SSC(=S)C1CCCC1=NC(C)C (stereo unspecified),47.7%,59.5,61.7,93.9,53.8,110,52.8,44.8%,75.9,47,82.2,74.9,56.9,51.4%,116,101,61.7%,
CCNC(=S)N(Cc1ccccc1)Cc1ccccc1,72%,110,103,91,124,105,113,123%,136,,119,115,107,110%,98.3,114,,106
CC(C)N1CCN(c2ccncc2S(=O)(=O)N2CCN(C)CC2)CC1,93.5%,102,103,96.9,96.1,103,119,110%,105,96.2,107,105,94.1,100%,106,99.1,101%,
CCOC(=O)c1ccc(NC(=O)NC2=NCCS2)cc1,17.6%,13.9,27.1,96.5,70.6,11.5,21.5,-53.7% (active),42.7,35.8,24.2,77.8,33.4,93%,45,15.5,48.3%,
CCOC(=O)Nc1ccc2nc(-c3cscn3)[nH]c2c1,23.3%,43.1,57.8,85.9,89.7,56.5,42.6,22.8%,64.7,44.5,48.6,19.8,34,21.6%,65.7,34.3,-40.5% (active),

# — PubChem BioAssay (NCI)
